# According to PubChem BioAssay:
# “And” between values parts separate entries of the source, which are not always exact repeats. Equal entries are not always repeated. The source made the active and inactive calls.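 How the source made its calls, unless noted: active means inhibition at or above 50% relative to wild type and mutant plate controls; inactive means inhibition below 50%.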
# Tests used:
# [1] = inhibitors of TNFa-induced NFkB p65 translocation, primary screen, imaging, HUVEC, MLSMR starter and 10KST1 sets (AID 438;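 active means inhibition above 20% together with a positive visual image hit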;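 further: compound added about 3h40 before a 20 min TNFalpha stimulation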;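 on inhibition: signal is the nuclear over cytoplasmic p65 intensity ratio per well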); conditions: HUVEC TNFa-induced p65 nuclear translocation; cell count: measured here: nuclei count (cytotoxicity indicator), at 2.08 µM unless noted; inhibition: at 2 µM, stronger effect = higher value unless noted
# [2] = reduction of polyQ htt aggregates in cells – imaging, exon1htt(103Q)mCFP cells, high-content imaging, primary screen (AID 483;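 active means visual image review flags a hit and inhibition of aggregation exceeds 20%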;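 further: compound exposure lasted 3 days before fixation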;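 on nuclei count: percent of the per-plate median nuclei count of sample wells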); conditions: exon1htt(103Q)mCFP cell line, aggregate imaging, at 2 µM; inhibition of aggregation: stronger effect = higher value; nuclei count: measured here: cell count, toxicity
# [3] = endothelial E-selectin expression blockers – imaging, HUVEC, immunofluorescence, MLSMR starter and 10KST1 sets, primary screen (AID 487;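 active means visually confirmed hit in the image check and inhibition above 20%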;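 on inhibition: signal is fraction of cell area covered by stained E-selectin grains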;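 on nuclei count: 100% = median nuclei count of all wells on the same plate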); conditions: HUVEC TNFalpha-induced E-selectin immunofluorescence imaging, at 2 µM; inhibition: stronger effect = higher value; nuclei count: measured here: cell number, toxicity
# [4] = Primary imaging screen for DUSP6 inhibitors that restore phospho-Erk in transfected HeLa cells, chemical complementation (AID 609;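 active means compounds giving at least 50% inhibition in the cell-based MKP-3 phosphatase rescue imaging test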;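 on inhibition: phospho-Erk level distribution per well compared with pooled transfected vehicle control wells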); conditions: HeLa MKP-3 transfected, phospho-Erk imaging KS statistic, at 10 µM
# [5] = biological target: Dual specificity protein phosphatase 6 (Homo sapiens) (UniProt Q16828); assay: as above; conditions: HeLa MKP-3 transfected, phospho-Erk imaging KS statistic, at 10 µM, stronger effect = higher value
# Sequence of Dual specificity protein phosphatase 6 (Homo sapiens) (Q16828 whole entry, looked up): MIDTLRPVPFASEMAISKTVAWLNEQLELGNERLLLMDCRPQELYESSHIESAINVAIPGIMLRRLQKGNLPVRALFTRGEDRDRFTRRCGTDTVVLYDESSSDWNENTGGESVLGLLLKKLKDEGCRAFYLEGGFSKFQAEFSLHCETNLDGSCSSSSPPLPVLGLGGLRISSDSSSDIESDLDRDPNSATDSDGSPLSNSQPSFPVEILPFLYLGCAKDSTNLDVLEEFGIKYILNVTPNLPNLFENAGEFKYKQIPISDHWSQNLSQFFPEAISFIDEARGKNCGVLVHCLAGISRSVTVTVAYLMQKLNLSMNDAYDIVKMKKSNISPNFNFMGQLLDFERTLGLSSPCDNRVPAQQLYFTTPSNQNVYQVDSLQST
# [6] = biological target: Voltage-gated potassium channel subunit beta-2 (Rattus norvegicus) (UniProt P62483); assay: inhibitors of rat Kvbeta2 reductase activity – biochemical, NADPH fluorescence, primary screen (AID 622;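 active means fluorescence slope higher than the sample average by over 3 SD, cut at about -0.22 in these data, passing the limit was not always enough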;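 further: slope of raw intensity against log time taken from 70 to 1610 s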); conditions: recombinant KvBeta, 4-cyanobenzaldehyde reduction, at 10 µM, stronger effect = higher value
# Sequence of Voltage-gated potassium channel subunit beta-2 (Rattus norvegicus) (P62483 whole entry, looked up): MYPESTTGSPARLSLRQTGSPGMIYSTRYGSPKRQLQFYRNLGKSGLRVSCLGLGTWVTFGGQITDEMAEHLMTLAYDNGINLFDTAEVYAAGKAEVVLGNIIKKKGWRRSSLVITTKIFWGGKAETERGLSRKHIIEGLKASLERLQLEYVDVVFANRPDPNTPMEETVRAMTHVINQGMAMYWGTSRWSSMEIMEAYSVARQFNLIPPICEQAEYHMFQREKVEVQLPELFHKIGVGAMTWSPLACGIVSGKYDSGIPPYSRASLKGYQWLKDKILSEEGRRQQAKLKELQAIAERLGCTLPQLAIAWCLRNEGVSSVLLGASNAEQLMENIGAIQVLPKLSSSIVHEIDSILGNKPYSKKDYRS
# [7] = biological target: Voltage-gated potassium channel subunit beta-2 (Rattus norvegicus) (UniProt P62483); assay: enhancers of rat Kvbeta2 NADPH turnover – biochemical, NADPH fluorescence, primary screen (AID 623;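 active means NADPH fluorescence slope more negative than the mean of all samples by about 3 SD, 99.7% confidence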;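 further: fluorescence intensity change per second fitted from 20 to 320 s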); conditions: Recombinant KvBeta, NADPH fluorescence decrease slope, 10 min; at 10 µM; stronger effect = lower value
# [8] = biological target: Alpha-2C adrenergic receptor (Homo sapiens) (UniProt P18825); assay: compounds altering alpha2C-coupled GIRK flux – cell-based, HEK293 alpha2C/GIRK1/2, thallium flux, primary screen (AID 624;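 active means fluorescence slope after compound addition differing from the mean of all screened samples at 99.7% confidence, in either direction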;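 further: slope of fluorescence ratio to pre-addition baseline per second over 15 to 24 s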); conditions: thallium flux BTC fluorescence, at 10 µM, actives lie on both sides
# Sequence of Alpha-2C adrenergic receptor (Homo sapiens) (P18825 whole entry, looked up): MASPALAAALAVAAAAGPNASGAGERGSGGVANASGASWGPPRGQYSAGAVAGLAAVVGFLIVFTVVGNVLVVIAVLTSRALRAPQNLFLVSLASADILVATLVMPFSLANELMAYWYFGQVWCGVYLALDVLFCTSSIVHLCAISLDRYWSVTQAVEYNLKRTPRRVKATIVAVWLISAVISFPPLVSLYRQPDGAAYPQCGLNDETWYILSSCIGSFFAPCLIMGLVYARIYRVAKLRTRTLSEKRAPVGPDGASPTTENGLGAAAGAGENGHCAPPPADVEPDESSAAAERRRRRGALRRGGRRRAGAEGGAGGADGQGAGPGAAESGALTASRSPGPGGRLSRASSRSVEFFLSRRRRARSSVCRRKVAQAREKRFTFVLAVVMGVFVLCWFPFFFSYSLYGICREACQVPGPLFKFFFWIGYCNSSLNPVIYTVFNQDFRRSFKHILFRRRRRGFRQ
# [9] = inhibitors of larval lipid processing in zebrafish, primary screen, whole organism, PED6 fluorescence, gall bladder and intestine (AID 686;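 active means a full or partial loss of lipid-probe fluorescence in the fish gall bladder, intestine or both, judged by eye; inactive means no fluorescence loss, or compound toxic to the fish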;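 further: larvae 5 to 7 days old with five fish per well; signal comes from phospholipase A2 cleavage of quenched PED6 carried via bile; overnight exposure to compound and PED6 before scoring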); conditions: Zebrafish larvae PED6 lipid processing, fluorescence scoring
# [10] = loss of swimming-algae plug formation – whole organism, Chlamydomonas reinhardtii, WT vs cilia-less mutant, absorbance, 96-well, primary screen (AID 463189); conditions: Chlamydomonas reinhardtii gravitaxis, OD600 absorbance, 2 days; at 10 µM; stronger effect = higher value;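 further: 0% = wild type cc124 cells in DMSO and 100% = ciliumless bld1 mutant cells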
# [11] = blockers of RIG-like receptor reporter activation – cell-based, Sendai virus stimulus, luciferase, 10K MLSCN set, TLR/RLR signaling modifier project, primary screen (AID 602276;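 active means inhibition at or above 50% at 10 µM; inactive means inhibition below 50%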;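 further: firefly luciferase from ISG56 promoter only with Renilla not read in this screen; 0% = Sendai virus plus DMSO and 100% = medium plus DMSO without virus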); conditions: HEK293 RL24 IRF3 luciferase reporter, at 10 µM, stronger effect = higher value
# [12] = TLR3 IRF3 reporter activation blockers – cell-based, poly I:C stimulus, luciferase, 10K MLSCN set, primary screen (AID 602277;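 active means inhibition of the reporter signal at or above 50%; inactive means inhibition below 50%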); conditions: HEK293-TLR3 RL24 IRF3 luciferase reporter, at 10 µM, stronger effect = higher value
# [13] = measured here: cell density z-score
# [14] = measured here: nuclear c-Myc green intensity z-score
# [15] = measured here: nuclear pErk red intensity z-score, stronger effect = higher value
SMILES,cell count [1],inhibition [1],inhibition of aggregation [2],nuclei count [2],inhibition [3],nuclei count [3],"z-score [4, 13]","z-score [4, 14]","z-score [4, 15]",inhibition [5],fluorescence slope [6],NADPH fluorescence slope [7],slope [8],outcome [9],inhibition [10],inhibition [11],inhibition [12],"z-score ([4]; measured here: cell density z-score, cells stimulated with TPA for 15 min)","z-score ([4]; measured here: nuclear c-Myc green intensity z-score, cells stimulated with TPA for 15 min)","z-score ([4]; measured here: nuclear pErk red intensity z-score, stronger effect = higher value, cells stimulated with TPA for 15 min)"
COc1ccc(OC)c([C@@H](O)[C@H](C)NC(C)(C)C)c1,671,-4.8% (inactive),-2.8% (inactive),95.5%,-81.3% (inactive),138%,0.193,0.685,0.252,23.2% (inactive),-0.517 (inactive),-5.7e-05 (inactive),0.00439 (inactive),inactive,17.4% (inactive),2.13% (inactive),33.4% (inactive),,,
Clc1ccc(CSC(Cn2ccnc2)c2ccc(Cl)cc2Cl)cc1 (stereo not given),639,"3.8% [at 2 µM, stronger effect = higher value, 0% TNFa-plus-vehicle, 100% no-TNFa wells] (inactive)",-3.9% (inactive),108%,-57.9% (inactive),120%,,,,10.2% [cells stimulated with TPA for 15 min] (inactive),-0.531 (inactive),-3.2e-05 (inactive),0.0071 (inactive),inactive; toxic [screened at 20 µM (by protocol)],31.3% (inactive),13.2% (inactive),7.53% (inactive),0.528,0.633,0.478
CCCCCCn1c(O)c(C=NC2CCN(Cc3ccccc3)CC2)c(=O)[nH]c1=O,592,-3.3% (inactive),-17.9% (inactive),112%,-34.2% (inactive),131%,2,-0.0485,0.697,19.3% (inactive),-0.332 (inactive),-2.2e-05 (inactive),0.0054 (inactive),inactive,25.8% (inactive),11.7% (inactive),-13.6% (inactive),,,
CN1[C@@H]2CC[C@H]1CC(OC(=O)C1C=Nc3ccccc31)C2 (stereo not given in full),619,0.8% (inactive),-36% (inactive),99.6%,-33.8% (inactive),116%,-1.01,-0.312,0.0205,8% (inactive),-0.448 (inactive),-6.1e-05 (inactive),0.00567 (inactive),inactive,-4.66% (inactive),-81.8% (inactive),52.8% (active),,,
NCC(CC(=O)O)c1ccc(Cl)cc1 (stereo not given),601,-13.8% (inactive),-0.4% (inactive),95.6%,-102% (inactive),112%,-0.759,1.88,0.491,9.37% (inactive),-0.448 (inactive),-4.9e-05 (inactive),0.00441 (inactive),inactive,-1.51% (inactive) and 3.49% (inactive),13.4% (inactive),26.4% (inactive),,,
C[C@H]1CCC/C=C/C2C[C@H](O)CC2[C@H](O)/C=C/C(=O)O1 (stereo not given in full),647,83.2% (active),-436% (inactive),0.6%,94.9% (active),120%,-0.283,0.495,-0.185,23.4% (inactive),-0.473 (inactive),-3.1e-05 (inactive),0.00536 (inactive),inactive; toxic,155% (active),-44.8% (inactive),83% (active),,,
O=C(CCCN1CCC2(CC1)C(=O)NCN2c1ccccc1)c1ccc(F)cc1,564,2.1% (inactive),-20.4% (inactive),100%,3.3% (inactive),103%,-2.08,0.206,3.52,3.59% (inactive),-0.51 (inactive),-3.9e-05 (inactive),0.00481 (inactive),inactive,4.76% (inactive) and 18.8% (inactive),29.9% (inactive),29.3% (inactive),,,
O=c1[nH]c(=O)n(Cc2ccco2)c(O)c1C=NCCCn1ccnc1,506,-1.7% (inactive),4.4% (inactive),89.9%,-104% (inactive),123%,0.638,-0.867,0.884,-0.584% (inactive),-0.334 (inactive),-2.4e-05 (inactive),0.00606 (inactive),inactive,14.1% (inactive),8.16% (inactive),21.1% (inactive),,,
CN1CCN(C(=O)OC2c3nccnc3C(=O)N2c2ccc(Cl)cn2)CC1 (stereo not given),563,-7.6% (inactive),-7% (inactive),109%,-132% (inactive),114%,-0.576,-1.54,0.116,3.45% (inactive),-0.501 (inactive),-7.3e-05 (inactive),0.00689 (inactive),inactive,4.29% (inactive) and -9.06% (inactive),15.5% (inactive),43.6% (inactive),,,
CC(C)(C)OC(=O)c1c(N)n(Cc2ccco2)c2nc3ccccc3nc12,394,-12.8% (inactive),-3.4% (inactive),81%,-57.4% (inactive),127%,0.353,-0.801,-1.16,13.4% (inactive),-0.293 (inactive),5.9e-05 (inactive),0.00636 (inactive),inactive,19.2% (inactive),6.73% (inactive),-1.48% (inactive),,,
